Reference: the supplement of paper PMC6555819

What was measured:
Assay in all cases: PBM binding z-score (relative to random genomic background probes); higher = stronger binding; sequences stand for … in GC…GCGATTGACAGCGTAGAATGAAGG
[1] = tested on: RARb homodimer (NR concentration 270 nM)
How it was run: (§1)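 Scanned fluorescence from custom Agilent 4×180K protein-binding microarrays was regression-normalized. Binding z-scores use random background probes as reference. Ligand-free nuclear receptor dimers were incubated on the arrays for 1 h and detected with antibodies against each partner (one per run).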

[2] = tested on: RARg:RXRa (NR concentration 270 nM, RXRa partner concentration 90 nM)
How it was run: as §1

[3] = tested on: RARg homodimer (NR concentration 270 nM)
How it was run: as §1

[4] = tested on: RXRa DBDmut IVT, anti-RXR (DBD mutation: RXRa K156A/R161A, NR concentration 90 nM)
How it was run: as §1

[5] = tested on: RXRa homodimer (NR concentration 180 nM)
How it was run: as §1

[6] = tested on: THRa:RXRa (NR concentration 90 nM, RXRa partner concentration 90 nM)
How it was run: as §1

[7] = tested on: THRa homodimer (NR concentration 90 nM)
How it was run: as §1

[8] = tested on: VDR:RXRa (NR concentration 270 nM, RXRa partner concentration 90 nM)
How it was run: as §1

[9] = tested on: VDR homodimer (NR concentration 270 nM)
How it was run: as §1

Sequence | PBM binding z-score [1] | PBM binding z-score [2] | PBM binding z-score [3] | PBM binding z-score [4] | PBM binding z-score [5] | PBM binding z-score [6] | PBM binding z-score [7] | PBM binding z-score [8] | PBM binding z-score [9]
CAAACTAGGTCATGAAAGGTCAAAGTCGAATGAC | 5.55 | 7.46 | 7.78 | 2.45 | 7.87 | 5.19 | 2.21 | 6.73 | 4.05
ATGGAAAGGTCGAGGTGAGTATAGAGAAAGGGAA | 3.16 | 4.21 | 4.21 | 0.469 | 4.53 | 3.15 | 1.47 | 2.81 | 0.902
ATCTCGAGGTAAAAGTTCAGTGAATCCCGAGGAT | 2.35 | 2.35 | 1.86 | 0.47 | 2.58 | 1.99 | 0.159 | 1.7 | 0.883
TCATATAGGTAAATGCTAGGTGACAGTCCGATCT | 0.444 | 0.642 | 0.401 | 1.28 | 0.653 | 1.4 | 0.389 | 0.746 | 0.525
GCTAGAAGGCCATTTGGGTCACTCAATGACGGGC | 2.47 | 1.61 | 2.24 | 0.256 | 1.05 | 2.42 | 0.686 | 1.82 | 1.05
TCATATAGGTAATACGGGTGAAAGTCGGCATCTA | 0.258 | 0.35 | 0.383 | 1.33 | 0.921 | 0.697 | 0.103 | 1.25 | 0.0658
CGTCCAAGGTCAGAGACGTCAGTGAATGCCGAGT | 3.39 | 4.24 | 4.6 | 2.62 | 3.33 | 3.24 | 1.49 | 2.76 | 1.24
TCGAGTAGGTTACAAATGGGGCATTCAGCTTTCT | 0.369 | 0.68 | 0.323 | 0.884 | 0.39 | 0.1 | -0.394 | 0.216 | -0.133
TCTAGCAAGCCAGAGGGTCACTCAAGAGGTACGG | 2.11 | 1.94 | 1.39 | -0.198 | 2.18 | 1.43 | -0.484 | 1.32 | 0.431
TCTAGTTGGTCACGGAGGTCACACAGGACGGGTA | 4.25 | 4.69 | 4.9 | 0.898 | 4.86 | 3.75 | 2.62 | 5.94 | 3.06
TCTAGTAGATCAAGCAGGTTAAGAAAGCCTGAGT | -0.158 | -0.256 | -0.373 | 0.554 | 0.16 | 0.0974 | -0.707 | 0.576 | -0.397
TCTTGTAGATCAACAGGAGGTTAAGGAAGATCGA | 0.564 | 0.698 | 0.308 | 0.0925 | 0.861 | 0.777 | -0.373 | 0.488 | -0.358
AGAATGAGGTTATTAAGATCGGGGAATTGCGGTC | 0.767 | 0.927 | 0.627 | 2.18 | 1.38 | 2.2 | 0.74 | 1.98 | 1.27
CGAAGTAGGTCAGAACAGGACAGTGAAGGATGAT | 2.04 | 2.23 | 3.23 | 0.286 | 1.37 | 3.52 | 0.146 | 0.559 | 0.1
CGTCCAAGGTCAAAGGTCAGTGTAGAGATGACGG | 5.37 | 8.64 | 8.04 | 3.99 | 10.1 | 4.77 | 2.77 | 6.6 | 3.86
ATACCTAGGTGATCGTGAGGTCGTTGATACTAAC | 1.49 | 1.58 | 0.568 | 0.641 | 1.51 | 3.15 | 2.51 | 2.66 | 3.13
